The campaign covered roughly 38,000 compounds. About 1,200 (3.2%) showed an effect of 50% or more. The median lay at about -58%. The sample as a whole holds a higher share of strong results than the screen did.
What follows are compounds tested on Plasmodium falciparum (assay: Calibr Malaria Delayed Death Assay SOP). Conditions: concentration 4.99e-06 (unit not given; other assays of the set use mol/L).
Format: functional, organism-based
Design: scale not given: in the data most compounds retested in dose-response had high values

Compound	Percent Effect [%]
CC(O)CN1CCC(CN(C)CC(=O)NC(C)C)CC1 (centres undefined)	-132.6
O=C1NCc2ccc(NC(=O)C3CCCN3c3nccs3)cc21 (centres undefined)	-60.91
CN(C)CCN1CCN(Cc2nccs2)Cc2cccnc21.O=C(O)C(F)(F)F.O=C(O)C(F)(F)F.O=C(O)C(F)(F)F	5.575
Cc1cnn(CC2CCCN2Cc2nc3ccccc3nc2C)c1 (centres undefined)	-94.42
COc1ccc(-c2cc(C(=O)Nc3nc[nH]n3)[nH]n2)cc1	-113.2
c1ccc(-c2cc(CN3C[C@H]4CC[C@H]3C4)on2)cc1	2.742
Cc1noc([C@@H]2CCO[C@@H]3CCN(Cc4nccs4)C[C@@H]32)n1	-49.2
CNc1ncc(CN(C)c2nc(C3CCCC3)nc3c2cnn3C)cn1	-13.34
CC1(C)COCCN1C(=O)c1ccc(Cn2cncn2)cc1	-28.18
O=C(NCCC(O)c1ccoc1)Nc1cccs1 (centres undefined)	-113.5
CCN(CC1CN(Cc2c(C)noc2C)CCO1)c1cccnn1 (centres undefined)	-53.53
c1cc(-c2cn3nccc3nc2C2CCCCC2)nc(N2CCCC2)n1	-1.044
COC(=O)c1cc(C)nc(N2CCN(Cc3ccn(C(C)C)c3)CC2)n1	-8.689
Cc1cc(C)c(Cn2cncn2)cc1CN1CCC(CN)C1 (centres undefined)	68.64
Fc1ccc(CN2CCCC3(CCN(Cc4ncc[nH]4)C3)C2)cc1F (centres undefined)	59.25
CC(C)Oc1cccc(CC(=O)NC2CCN(CC(N)=O)CC2)c1	-80.49
Cc1ccsc1CN(CCCN(C)C)Cc1ccccn1	76.79
COc1cc(N2C[C@H]3CCC[C@@H](CN4CCOCC4)[C@H]3C2)ncn1.O=C(O)C(F)(F)F	-88.21
O=c1[nH]c(NC2CCCC2)nc2nccc(-c3ccco3)c12	71.56
CC(C)COCCNC1CCN(c2ccccn2)CC1	60.11
O=C(c1ccc(F)c(Cl)c1)N1C[C@@H]2CC[C@H](C1)N(Cc1ccccc1)C2	73.05
CCc1ccc(NC(=O)N2C[C@H]3C[C@H](C(=O)NC(C)C)[C@@H](C2)O3)cc1	25.32
CC(C)N(C)Cc1cn2c(n1)CN(C(=O)c1ccc[nH]1)CC2	-50.23
O=C(O)C(F)(F)F.O=C(O)C(F)(F)F.c1csc(CN2CCC3(CC2)CCN(CC2CC2)CC3)n1	31.82
CC(C)CN1CC(C(=O)NCCOc2ccc3c(c2)OCO3)CC1=O (centres undefined)	-115.4
COc1ccc(CN2CCCC2)cc1Oc1ccc2c(c1)CC(CN)O2 (centres undefined)	87.78

Compound	Percent Effect [%]
O=S(=O)(c1ccc(F)cc1Cl)N1CCCC1c1ccncc1 (centres undefined)	-22.12
Cc1ccc2cccc(S(=O)(=O)N(C)CC3CCN(C)CC3)c2n1	56.89
CC(=O)N1CCC(Oc2ccc(Cl)cc2C(=O)N2CCCO2)CC1	-31.72
CCCN1CCC(N2CCOC(Cc3cccc(OC)c3)C2)CC1 (centres undefined)	-127.7
COCC1CCN(S(=O)(=O)NCC2COc3ccccc3C2)CC1 (centres undefined)	-101
COCCN1CC[C@@H](OC)[C@@H]1Cc1ccccc1.O=C(O)C(F)(F)F	1.708
O=C(N[C@@H]1CN(Cc2cccc(F)c2)C[C@H]1O)c1cscn1	-187.1
Cn1ncc2c1CCCC2NCc1ccc(OCc2cccnc2)cc1 (centres undefined)	4.43
Cc1nc(C(=O)Nc2cccnc2)c(C(C)C)s1	-80.98
Fc1ccc(CN2CCO[C@H]3[C@H](OCC4CCCC4)CC[C@@H]32)cc1.O=C(O)C(F)(F)F	-74.43
O=S(=O)(c1ccc(F)cc1F)N1CCCCC1c1nnc2n1CCCC2 (centres undefined)	-68.7
COc1ccccc1C(=O)N1CCCC1c1ncc2c(n1)CCNC2.Cl (centres undefined)	-133.7
O=C(NCCn1ccnc1)c1ccn(-c2ccc(F)cc2)n1	-157.5
Cn1cc(CN2CCCC(CCc3ccc(F)c(F)c3)C2)cn1 (centres undefined)	69.99
O=C(COc1coc(CN2CCCC2)cc1=O)Nc1ccc(Cl)c(Cl)c1	-65.99
CNC(=O)NCC1CCC2(CCN(C(=O)c3ccccn3)CC2)CO1.O=C(O)C(F)(F)F (centres undefined)	-170.4
Oc1cccc(-c2cc(C3CCN(Cc4cncnc4)C3)ccn2)c1 (centres undefined)	-16.47
Fc1cccc(C2(CNC3CCCNC3)CCOCC2)c1 (centres undefined)	-89.15
CCn1c(=O)nc(N)c2c(-c3ccc(OC)cc3)csc21	-67.94
CC(C)N1CCOC(Cc2nn3c(Cc4ccccc4)nnc3s2)C1 (centres undefined)	-78.89
Cc1c(-c2cc(C(F)(F)F)nc(N3CCC(N)CC3)n2)cnn1C	19.65
CCC(NC(=O)C1CCN(C(C)C)CC1)c1cn2cccnc2n1 (centres undefined)	-73.6
CCC(=O)N1CCC2(C=C(C(=O)N(C)C)c3ccccc32)CC1	-96.59
CC[C@H]1CN(C(=O)CCn2c(C)cccc2=O)CC[C@@]1(C)O	-150.9
COc1cccc(CNCCc2cccc(C(N)=O)c2)c1	-12.09
CC(C)(C)c1ncc(CNCC2CCCn3ccnc32)s1 (centres undefined)	11.38

Compound	Percent Effect [%]
Cc1nn(Cn2ccc(C(=O)N3CCCC(C)C3)n2)c(C)c1Cl (centres undefined)	-15.8
CC(=O)Nc1nc(CS(=O)(=O)Cc2ccccc2)cs1	-16.97
CCc1[nH]c2c(CNc3nc(C)cc(NC)n3)cc(C)cc2c1C	88.9
Cc1cnc2c(S(=O)(=O)NCC3CC3)cccc2c1	-114.6
O=C(CN1CCCC(Cn2cncn2)C1)NCCc1cccs1 (centres undefined)	-76.44
CCCn1nc2c(cc1=O)CN(Cc1nc(-c3ccoc3)no1)CC2	-48.33
CNC(=O)CN1CCC(OCc2ccc(Cl)c(Cl)c2)CC1	0.3675
CN(CCCc1cc(-c2ccc(F)cc2)n[nH]1)C(=O)CCn1cncn1	-232.6
CCS(=O)(=O)N1CCC2(CC1)c1ncc(-c3cccnc3)n1CCN2C	-142.7
Cc1cc(Br)ccc1C(=O)NCCN1CCCCCC1	28.4
CN(Cc1cccc(F)c1)C(=O)CN1CCOC(Cn2cncn2)C1 (centres undefined)	-118.2
COc1ccc2c(c1)OCC(CNC(=O)c1cc(C(C)C)on1)C2 (centres undefined)	-29.19
Cn1cc(C2(C)CN(Cc3ccc(Cl)c(F)c3)CCO2)cn1 (centres undefined)	-40.79
Cc1nnc(SCc2cccc(F)c2)n1CC(N)=O	-112.6
O=C(NCc1cc2n(n1)CCCNC2)c1cn2cc(Cl)ccc2n1	-49.2
COc1ccc(CN2CC[C@H](c3nnc(-c4ccco4)o3)C2)cc1	-19.38
CCC(=O)NCC(CC)Oc1cccc(F)c1 (centres undefined)	-6.3
CC(=O)N(C)c1nc(CN2CCCC2Cn2cncn2)cs1 (centres undefined)	-120.1
COc1ncccc1C(=O)N1CC[C@H]2C[C@H](c3noc(C)n3)O[C@@H]2C1	-68.36
CSCc1cccc(S(=O)(=O)NCCO)c1	-54.99
CC(C)c1cc(NC(=O)CN2CCC(N3CCCCC3)CC2)on1	-41.68
Cc1nc(C2CCCNC2)cc(N(C)CCc2ccccc2)n1 (centres undefined)	52.76
Cc1cc(C)cc(NC(=O)c2cnc(N3CCN(C)CC3)nc2C)c1	-105.5
O=C(NCC1CC1)c1nnc2ccc(Cl)cc2n1	9.063
CC(C)(C)c1nccc(N2CCN(C3CCS(=O)(=O)C3)CC2)n1 (centres undefined)	-36.45
CC1CN(c2ncccc2C(=O)Nc2cccc3c2CCCC3)CCN1 (centres undefined)	10.16

Compound	Percent Effect [%]
CN(C)CCn1c2c(ccc1=O)CC(NC(=O)c1cnccn1)CC2.O=C(O)C(F)(F)F (centres undefined)	-12.74
NC(=O)NC(=O)CCN1CCN(c2nccs2)CC1	-12.95
O=C1CCCN1Cc1nnc2n1CCCN(C(=O)c1ccc[nH]1)C2	-52.27
Cc1c(C)n(CC(O)CN2CCC(C)CC2)c2c(Cl)cccc12 (centres undefined)	82.43
Cn1c2ccc(F)cc2c2ncn(CCN3CCOCC3)c(=O)c21	-139.8
COC(=O)N1CCCCC1C(=O)N1CCN(c2cccnc2)CC1 (centres undefined)	-94.01
CN(C)c1ncccc1CNCc1cccc(O)c1	-22.48
Cl.Cl.Fc1ccc2c(c1)C1(CCNCC1)CC2NC1CC1 (centres undefined)	82.19
COc1ncc(-c2cc(NC3CCCC3)nc3[nH]ccc23)c(OC)n1	74.29
CN(C)c1ncc2c(n1)CN(C1CCSCC1)C2=O	-103.3
CCn1nc(C)c2nc(C)nc(NCCc3ccccc3)c21	35.69
O=C(Cc1ccccn1)N1C[C@H]2CN(Cc3ccccn3)C[C@H]2C1	-76.72
O=c1cc(Cn2ccnc2)nc2n1CCCN(Cc1cccs1)C2	-55.92
CC(C)Oc1ncnc2c1CCN(Cc1ccco1)CC2.O=C(O)C(F)(F)F	60.03
COCC1CC2(CCN(Cc3ccc(C)o3)CC2)CN1C(C)C.O=C(O)C(F)(F)F.O=C(O)C(F)(F)F (centres undefined)	34.42
CCCNc1cc(C(=O)N2CCOCC2)nc(C)n1	-41.3
COc1cc(C(=O)NS(=O)(=O)c2cc(Cl)sc2Cl)ccc1OC(F)F	-57.9
CN1CCCc2c1nc1c(c2N)CCC1	-51.79
CCCc1ccc(CN2CCC3(CC2)CNC(=O)C3)o1	20.41
Cc1nn(C)c(N2CCOCC2)c1CNCc1cccnc1	-102.1
COCCN1C[C@@H]2[C@@H](OC)CCN(Cc3ccncc3)[C@@H]2C1.O=C(O)C(F)(F)F.O=C(O)C(F)(F)F.O=C(O)C(F)(F)F	24.39
Cc1cc(C)cc(NCCC(=O)NC2CCCCC2)c1	-32.74
CN(Cc1cccnc1)CC1CC12CCN(Cc1nccs1)CC2 (centres undefined)	-24.57
O=C1CCCN1CCN1CCCC(c2ccn[nH]2)C1 (centres undefined)	13.33
Cc1nn(CC(=O)NCC2(C(N)=O)CCOCC2)c(C)c1Cl	-63.22
N#Cc1c(N)nc2c(c1-c1c[nH]nc1C1CCCCC1)CNCC2	6.508
